Inconclusive results are not listed. Activity calls are given as the source filed them. Unless noted, calls come from the whole dose curve.

Here are results for 32 compounds from PubChem BioAssay (NCATS).

Assay [1] in a line: qHTS for Inhibitors of the Functional Ribonucleoprotein Complex (vRNP) of Lassa (LASV) Arenavirus: LASV Primary Screen - GLuc reporter signal (AID 1347082; calls by dose curve; tested in HEK293 reporter line; note: nearly all actives have a fitted effect of over 60% in size).
Assay [2] is described as follows: qHTS for Inhibitors of the Functional Ribonucleoprotein Complex (vRNP) of Lassa (LASV) Arenavirus: Viability assay - alamar blue signal for LASV Primary Screen (AID 1347083; calls by dose curve; tested in HEK293 reporter line; note: nearly all actives have a fitted effect of over 80% in size). (In general: Quantitative high-throughput screening tests each substance at several concentrations.)
The nature of assay [3]: qHTS for Inhibitors of the Functional Ribonucleoprotein Complex (vRNP) of Lymphocytic Choriomeningitis Arenaviruses (LCMV): Viability assay - alamar blue signal for LCMV Primary Screen (AID 1347085; calls by dose curve; tested in HEK293 reporter line; note: nearly all actives have a fitted effect of over 80% in size).
Assay [4] addresses Nucleoprotein (Lymphocytic choriomeningitis virus (strain Armstrong)) (UniProt P09992). Description: qHTS for Inhibitors of the Functional Ribonucleoprotein Complex (vRNP) of Lymphocytic Choriomeningitis Arenaviruses (LCMV): LCMV Primary Screen - GLuc reporter signal (AID 1347086). Note: nearly all actives have a fitted effect of over 70% in size.
The nature of assay [5]: qHTS of pediatric cancer cell lines to identify multiple opportunities for drug repurposing: Primary screen for TC32 cells (AID 1347089; active = well fitted cell-killing curve with a large enough effect; note: nearly all actives have a fitted effect of over 60% in size). The gist of the method: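 A viability screen of TC32 cells was run over 48 h, with primary MIPE doses spanning 0.78 nM–46 µM and NPC doses 0.59 nM–46 µM. ATP luminescence (CellTiter-Glo) served as the read-out.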
Potency is the fitted concentration of half-maximal effect.

Chain of Nucleoprotein (Lymphocytic choriomeningitis virus (strain Armstrong)) (P09992 whole entry, looked up): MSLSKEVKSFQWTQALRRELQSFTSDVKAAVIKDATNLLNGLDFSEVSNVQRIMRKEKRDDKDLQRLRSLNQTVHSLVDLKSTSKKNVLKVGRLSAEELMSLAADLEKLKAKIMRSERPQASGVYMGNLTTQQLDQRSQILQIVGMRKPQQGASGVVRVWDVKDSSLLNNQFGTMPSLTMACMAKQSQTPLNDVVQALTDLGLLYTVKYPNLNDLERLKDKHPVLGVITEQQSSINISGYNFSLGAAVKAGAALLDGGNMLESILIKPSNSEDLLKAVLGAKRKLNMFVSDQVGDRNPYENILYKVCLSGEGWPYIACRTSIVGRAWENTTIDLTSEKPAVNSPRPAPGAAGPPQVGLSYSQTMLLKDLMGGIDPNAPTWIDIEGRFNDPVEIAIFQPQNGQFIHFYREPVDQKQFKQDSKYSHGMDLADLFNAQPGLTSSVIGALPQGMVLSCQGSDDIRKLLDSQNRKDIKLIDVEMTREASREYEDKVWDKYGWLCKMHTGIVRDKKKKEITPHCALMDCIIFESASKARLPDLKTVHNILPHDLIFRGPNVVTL

Consider `Cc1nn(Cc2ccccc2Cl)c(C)c1CN(C)CC(O)COc1ccc(Cl)cc1` (centres undefined), for which the Potency result in assay [1], in assay [2], in assay [3] and in assay [4] was “inactive” each time.
`CS(=O)(=O)Nc1ccc([N+](=O)[O-])cc1Oc1ccccc1`: the Potency result in assay [1], in assay [2], in assay [3] and in assay [4] was “inactive” in each case.
On to `NC(=O)C1CCCc2c1[nH]c1ccc(Cl)cc21` (centres undefined), for which the Potency entry in assay [1], in assay [2], in assay [3] and in assay [4] was “inactive” throughout.
As to `CCOc1ccc(Cc2cc([C@@H]3O[C@H](CO)[C@@H](O)[C@H](O)[C@@H]3O)ccc2Cl)cc1`, the Potency entry in assay [1], in assay [2], in assay [3] and in assay [4] was “inactive” throughout.
Consider `CC(C)(Sc1ccc(CCN(CCCCC2CCCCC2)C(=O)NC2CCCCC2)cc1)C(=O)O`, for which the Potency result in assay [1], in assay [2], in assay [3] and in assay [4] was “inactive” each time.
Turning to `OCCC#Cc1nc(-c2ccc(F)cc2)c(-c2ccncc2)n1CCCc1ccccc1`, the Potency entry in assay [1], in assay [2], in assay [3] and in assay [4] was “inactive” in each case.
As for `COc1cccc(OC)c1-c1cc(C(=O)NC2(C(=O)O)C3CC4CC(C3)CC2C4)nn1-c1ccnc2cc(Cl)ccc12` (centres undefined), the Potency entry in assay [1], in assay [2], in assay [3] and in assay [4] was “inactive” throughout.
As for `CCN1CCN(c2cc3c(cc2F)c(=O)c(C(=O)O)cn3C2CC2)CC1`, the Potency entry in assay [1], in assay [2], in assay [3] and in assay [4] was “inactive” throughout.
As for `O=[N+]([O-])c1c2ccccc2cc2ccccc12`, the Potency entry in assay [1], in assay [2], in assay [3], in assay [4] and in assay [5] was “inactive” in each case.
With `COc1ccc(C=Cc2cc(OC)c(OC)c(OC)c2)cc1O`, the Potency result in assay [1], in assay [2], in assay [3] and in assay [4] was “inactive” throughout.
As for `COc1nc(-c2ccc3c(c2)OCO3)n(-c2ccc(NC(=O)CSc3ccccc3)cc2)n1`, the Potency result in assay [1], in assay [2], in assay [3] and in assay [4] was “inactive” in each case.
Consider `CN1C(=O)CC[C@H]1c1cccnc1`, for which the Potency entry in assay [1], in assay [2], in assay [3] and in assay [4] was “inactive” each time.
On to `C=CC(=O)Nc1cc2c(Nc3ccc(F)c(Cl)c3)ncnc2cc1C#CC(C)(C)N1CCN(C)CC1`, for which the Potency entry in assay [1], in assay [2], in assay [3] and in assay [4] was “inactive” each time.
As to `COc1cccc2c1CCCC2CCCN1CCN(C2CCCCC2)CC1` (centres undefined), the Potency result in assay [1], in assay [2], in assay [3] and in assay [4] was “inactive” each time.
Turning to `CCN(CC)CCCCNc1nc2cc(Cl)c(Cl)cc2nc1-c1ccc(-c2cccs2)s1`, the Potency entry in assay [1], in assay [2], in assay [3] and in assay [4] was “inactive” each time.
Take `N#CC[C@H](C1CCCC1)n1cc(-c2ncnc3[nH]ccc23)cn1`: the Potency result in assay [1], in assay [2], in assay [3] and in assay [4] was “inactive” each time.
Take `CN(C)C1CCN(C(=O)c2ccc(NC(=O)Nc3nc(N4CCOCC4)nc(N4CCOCC4)n3)cc2)CC1`: the Potency in assay [1] was 0.243 µM (active); in assay [2], 68.5 nM (active); in assay [3], 0.0611 µM (active); in assay [4], 96.8 nM (active).
As for `O=C(Nc1cccc(Cl)c1)Nc1ncc(CCNc2ncnc3ccsc23)s1`, the Potency entry in assay [1], in assay [2], in assay [3] and in assay [4] was “inactive” in each case.
On to `C[C@H]1CCCC=CC2C[C@H](O)C[C@@H]2[C@H](O)C=CC(=O)O1` (some centres undefined), for which the Potency in assay [1] was 0.0273 µM (active); in assay [2] it was 24.3 nM (active); in assay [3], 0.0193 µM (active); in assay [4], 10.9 nM (active); in assay [5] it was 13.1 nM (active).
Turning to `Cn1c(Nc2ccc(C(F)(F)F)cc2)nc2cc(Oc3ccnc(-c4ncc(C(F)(F)F)[nH]4)c3)ccc21`, the figures for the Potency in assay [1], in assay [2] and in assay [3] were 21.7 µM (active), 2430 nM (active) and 8.63 µM (active), respectively. The Potency result in assay [4] is “inactive”.
The corresponding values for `NCCCC(N)(C(=O)O)C(F)F` (centres undefined) are “inactive”, “inactive”, “inactive” and “inactive”.
For the compound `Cc1ccccc1N=Nc1ccc(N=Nc2c(O)ccc3ccccc23)c(C)c1`, the Potency result in assay [1], in assay [2], in assay [3] and in assay [4] was “inactive” in each case.
On to `CCCOC(=O)c1ccc(O)cc1`, for which the Potency result in assay [1], in assay [2], in assay [3] and in assay [4] was “inactive” each time.
As to `COc1cc(Nc2ncc3c(n2)-c2ccc(Cl)cc2C(c2c(F)cccc2OC)=NC3)ccc1C(=O)O`, the Potency result in assay [1], in assay [2], in assay [3] and in assay [4] was “inactive” throughout.
`C[C@@H](N)C(=O)O`: the Potency result in assay [1], in assay [2], in assay [3] and in assay [4] was “inactive” throughout.
`CO[C@H]1C=CC=C(C)C(=O)NC2=CC(=O)C(NCCN(C)C)=C(C[C@@H](C)C[C@H](OC)[C@@H](O)[C@@H](C)C=C(C)[C@@H]1OC(N)=O)C2=O`: the Potency in assay [1] was 0.685 µM (active); in assay [2], 611 nM (active); in assay [3] it was 0.544 µM (active); in assay [4] it was 306 nM (active).
With `CC(=Cc1csc(C)n1)[C@@H]1C[C@H]2O[C@]2(C)CCC[C@H](C)[C@@H](O)[C@@H](C)C(=O)C(C)(C)[C@@H](O)CC(=O)O1`, the Potency result in assay [1], in assay [2], in assay [3] and in assay [4] was “inactive” each time. Further, the Potency in assay [5] was 3.7 nM (active).
As to `CCc1c(C(=O)C(N)=O)c2c(OCC(=O)O)cccc2n1Cc1ccccc1`, the Potency entry in assay [1], in assay [2], in assay [3], in assay [4] and in assay [5] was “inactive” throughout.
With `COC1=C[C@@H]2[C@@H]3Cc4ccc(OC)c(O)c4[C@]2(CCN3C)CC1=O`, the Potency in assay [1] was 19.3 µM (active); in assay [2] it was 19300 nM (active); in assay [3], 21.7 µM (active); in assay [4] it was 6110 nM (active). Also, the Potency entry in assay [5] is “inactive”.
The corresponding values for `O=C(N[C@@H](COc1ccc2[nH]c(=O)[nH]c2c1)c1ccccc1)c1cccn(Cc2ccc(F)c(F)c2)c1=O` are “inactive”, “inactive”, “inactive”, “inactive” and “inactive”.
Regarding `Cc1ccc(C(=O)Nc2cccc(C(F)(F)F)c2)cc1-c1ccc2nc(NCCN3CCOCC3)ncc2c1`, the Potency in assay [1] is 10.9 µM (active); in assay [2], 13700 nM (active); in assay [3], 19.3 µM (active); in assay [4], 12200 nM (active).
`C1=CC2C3C=CC(C3)C2C1` (centres undefined): the Potency result in assay [1], in assay [2], in assay [3] and in assay [4] was “inactive” throughout.
